# Several values for one entry are separate records, joined by “and”; a condition that tells them apart may be missing. Identical values can stand only once. Out of some 6,400 compounds screened, about 610 (9.5%) were called active. The sample holds actives, similar compounds and a random draw of the others, so the mix is not that of the screen. No stated cut-off is given here; in the data, active means activity change below about -70%; inconclusive means no clear call, values can overlap the other calls; inactive means above that. A structure can be active in one record and inactive in another.
# Test: Toxoplasma gondii ME49Luc growth in HeLa cells, luciferase, no IFN-y, primary screen (AID 1259421)
# Details: T. gondii ME49Luc in HeLa, 72 h, stronger effect = lower value, concentration not given here
row,Compound,"activity change, negative = inhibition"
1,NC(=O)N/N=C/c1ccc([N+](=O)[O-])o1,-68.6% (inactive) and -50.1% (inactive)
2,Nc1cc(C(F)(F)F)c(-c2cc(N3CCOCC3)nc(N3CCOCC3)n2)cn1,-70.3% (active)
3,Cc1ccc(C(=O)Nc2cccc(C(F)(F)F)c2)cc1Nc1nc(-c2cccnc2)nc2c1cnn2C,-48.8% (inactive)
4,O/N=C/c1cc[n+](COC[n+]2ccc(/C=N/O)cc2)cc1,8.88% (inactive)
5,CN1CC[C@@H](c2c(O)cc(O)c3c(=O)cc(-c4ccccc4Cl)oc23)[C@@H]1CO,-78.4% (active)
6,COc1ccc2cccc(N3CCN(CCNC(=O)c4ccc(F)cc4)CC3)c2c1,40.8% (inactive) and 23.4% (inactive)
7,COC1=CC(=O)C(=O)C/C1=C\C=C\c1ccccc1,-4.53% (inactive)
8,Cl/C(=C\n1cncn1)c1ccc(Cl)cc1Cl,-11.5% (inactive)
9,Clc1cccc(Nc2nnc(-c3ccccc3)c3ccccc23)c1,-1.93% (inactive) and 0.598% (inactive)
10,Clc1ccc(C(Cn2ccnc2)OCc2csc3c(Cl)cccc23)c(Cl)c1 (stereo not drawn),-75.6% (active)
11,O=C1OC(=O)C2C3CCC(O3)C12 (stereo not drawn),-85.1% (active)
12,Cc1c(O)c(=O)n(-c2ccccc2)n1C,-80.6% (active) and 1.34% (inactive)
13,COc1cc(/C=C(\C#N)C(N)=O)cc(CSc2nc3ccccc3s2)c1O,-5% (inactive)
14,CC(=O)O[C@@H]1CC2C(C)(C)[C@H](O)CC[C@]2(C)C2CC[C@@]3(C)[C@H](c4ccoc4)OC(=O)C4OC43[C@@]21C (stereo partly drawn),14.1% (inactive)
15,CCCN(CCC)C(=O)C(CCC(=O)O)NC(=O)c1ccccc1 (stereo not drawn),-0.127% (inactive) and 11.8% (inactive)
16,N#Cc1ccc(C(c2ccc(C#N)cc2)n2cncn2)cc1,0.399% (inactive)
17,O=C(O)C[C@H](O)C[C@H](O)/C=C/c1c(C2CC2)nc2ccccc2c1-c1ccc(F)cc1,-31.6% (inactive) and 2.61% (inactive)
18,C[C@]12CCC(=O)C=C1CCC1C2C(=O)C[C@@]2(C)C1CC[C@]2(O)C(=O)CO (stereo partly drawn),-0.365% (inactive) and 6.68% (inactive)
19,CO[C@H]1C=CO[C@@]2(C)Oc3c(C)c(O)c4c(O)c(c5c(c4c3C2=O)NC2(CCN(CC(C)C)CC2)N=5)=NC(=O)/C(C)=C\C=C/[C@H](C)[C@H](O)[C@@H](C)[C@@H](O)[C@@H](C)[C@H](OC(C)=O)[C@@H]1C,-31.1% (inactive)
20,N=C(CC(O)COc1ccccc1-c1ccccc1)N1CCCCC1 (stereo not drawn),10.7% (inactive)
21,CCCCOc1ccc(C(=O)CCN2CCCCC2)cc1,1.11% (inactive)

row,Compound,"activity change, negative = inhibition"
1,CC1=C(/C=C/C(C)=C/C=C/C(C)=C/C=O)C(C)(C)CCC1,16.4% (inactive)
2,CCN1CCCC(OC(=O)C(c2ccccc2)c2ccccc2)C1 (stereo not drawn),9.52% (inactive) and 11.2% (inactive)
3,Cc1cc(O)c(C=O)c2c1C(=O)Oc1c(C)c(O)c3c(c1O2)C(O)OC3=O (stereo not drawn),-75.6% (active)
4,O=c1cc[nH]c(=O)[nH]1,14.2% (inactive)
5,CN1CCN(c2nc(C3=C(c4c[nH]c5ccccc45)C(=O)NC3=O)c3ccccc3n2)CC1,-9.55% (inactive)
6,COc1cc2c(cc1OC)[C@@H]1C(=O)c3ccc4c(c3O[C@@H]1CO2)C=CC(C)(C)O4,-20.6% (inactive)
7,COc1cccc(CCc2ccccc2OCC[C@@H]2C[C@@H](O)CN2C)c1,-6.08% (inactive) and -38.5% (inactive)
8,CC(C)C(=O)OC[C@H]1O[C@@H](n2ccc(N)nc2=O)[C@](C)(F)[C@@H]1OC(=O)C(C)C,23.1% (inactive)
9,CCO[C@@H](Cc1ccc(OCCc2ccc(OS(C)(=O)=O)cc2)cc1)C(=O)O,11% (inactive)
10,CC(=O)O[C@H]1C[C@@]2(C)[C@@H](C[C@@H](O)C3[C@]2(C)CC[C@H]2[C@H](C)[C@H](O)CC[C@]32C)/C1=C(/CCC=C(C)C)C(=O)O (stereo partly drawn),-16.8% (inactive) and -21.5% (inactive)
11,O=C(O[C@@H]1Cc2c(O)cc(O)cc2O[C@@H]1c1ccc(O)c(O)c1)c1cc(O)c(O)c(O)c1,-0.0246% (inactive)
12,CCCCCCCCCCCCCCCCCCc1ccc(C(=O)/C=C/C(=O)O)cc1,11.8% (inactive)
13,CC(C)(C)N1CCC(c2ccccc2)(c2ccccc2)CC1,14.2% (inactive)
14,Cc1nc(Nc2ncc(C(=O)Nc3c(C)cccc3Cl)s2)cc(N2CCN(CCO)CC2)n1,-75.5% (active) and -82.6% (active)
15,O=S(=O)(O)c1ccc(-c2c3nc(c(-c4ccc(S(=O)(=O)O)cc4)c4ccc([nH]4)c(-c4ccc(S(=O)(=O)O)cc4)c4nc(c(-c5ccc(S(=O)(=O)O)cc5)c5ccc2[nH]5)C=C4)C=C3)cc1,-0.332% (inactive)
16,N#CC(C#N)Cc1ccc(O)cc1,0.596% (inactive)
17,Fc1ccc2nc(CCC#Cc3ccccn3)cn2c1,1.01% (inactive)
18,CCC[N+]12C3C[C@H](C4C(O)[C@]5(C[C@@H]41)c1ccccc1N(C)[C@@H]35)[C@H](CC)[C@H]2O (stereo partly drawn),10.9% (inactive)
19,CCCCC(=O)O[C@H]1CC[C@H]2[C@@H]3CCc4cc(O)ccc4[C@H]3CC[C@]12C,-58.1% (inactive)
20,COC(=O)Nc1nc2ccc(C(=O)c3ccccc3)cc2[nH]1,-65.6% (inactive) and -76% (active)
21,COC1CCC(N(C(=O)C2CCC(C)CC2)c2cc(C3=CCCCC3)sc2C(=O)O)CC1 (stereo not drawn),5.25% (inactive)

row,Compound,"activity change, negative = inhibition"
1,CC1(C)O[C@@H]2CC3C4CCC5=CC(=O)CCC5(C)C4(F)C(O)CC3(C)[C@]2(C(=O)CCl)O1 (stereo partly drawn),-3.24% (inactive) and 2.55% (inactive)
2,O=C(c1ccc(/C=C/c2n[nH]c3ccccc23)cc1)N1CCNCC1,-59.7% (inactive)
3,O=C(Nc1ccccc1-c1cn2c(CN3CCNCC3)csc2n1)c1cnc2ccccc2n1,-11.3% (inactive)
4,OCc1ccc(O[C@@H]2O[C@@H](CO)[C@@H](O)[C@H](O)[C@H]2O)cc1,-0.0846% (inactive)
5,CC1(C)C2CC[C@]3(C)C(C(=O)C=C4[C@@H]5C[C@@](C)(C(=O)O)CC[C@]5(C)CC[C@]43C)[C@@]2(C)CC[C@@H]1OC(=O)CCC(=O)O (stereo partly drawn),6.36% (inactive)
6,CN1C(CC(=O)c2ccccc2)CCCC1CC(O)c1ccccc1 (stereo not drawn),6.13% (inactive) and 6.36% (inactive)
7,CC(=O)c1ccc2c(c1)N(CCCN1CCN(CCO)CC1)c1ccccc1S2,15.8% (inactive)
8,Cc1c(C(=O)Nc2ccc(N3CCC(N4CCOCC4)CC3)c(C#N)c2)cnn1-c1ccc(Cl)cc1,-92.1% (active)
9,CN1[C@@H]2CC(OC(=O)[C@H](CO)c3ccccc3)C[C@H]1[C@H]1O[C@H]12 (stereo partly drawn),23.8% (inactive)
10,CS/C(N)=C(C#N)/C(C#N)=C(\N)SC,1.99% (inactive) and 0.209% (inactive)
11,NC(=O)c1cnc(N[C@@H]2CCCC[C@@H]2N)nc1Nc1cccc(-n2nccn2)c1,-82.6% (active) and -7.89% (inactive)
12,O=c1[nH]cc(F)c(=O)[nH]1,-79.7% (active) and -73.9% (active)
13,NS(=O)(=O)c1cccc2c1c([N+](=O)[O-])cc1[nH]c(=O)c(=O)[nH]c12,4.26% (inactive) and 1.99% (inactive) and 17.2% (inactive)
14,COc1cc([C@@H]2c3cc4c(cc3[C@H](O)[C@H]3COC(=O)[C@H]23)OCO4)cc(OC)c1OC,-64.9% (inactive)
15,CCCCCCCCCCCCCC(=O)OC(C)C,13.1% (inactive)
16,O=S(=O)(O)c1ccc(O)cc1,0.395% (inactive)
17,Cc1cc(Cn2cnc3c2C[C@@H](C(=O)O)N(C(=O)C(c2ccccc2)c2ccccc2)C3)ccc1N(C)C,25.4% (inactive)
18,Oc1ccccc1-c1nnco1,11.7% (inactive)
19,N#Cc1cc(-c2n[nH]c(-c3ccncc3)n2)ccn1,17.6% (inactive)
20,Brc1cc2c(cc1[C@H]1Nc3ccccc3[C@H]3C=CC[C@H]31)OCO2 (racemic),11.8% (inactive)
21,CC1(C)CC23C(=O)CCC(O)C2(C)CCC13 (stereo not drawn),11.7% (inactive)

# — PubChem BioAssay AID1259421 (Broad Institute, 2018)
